TTR transcr act: TTR transcription activation, primary screen. AID 1117267. 92,000 compounds, 1.3% hits. SH-SY5Y TTR promoter Gaussia luciferase, luminescence; 100% = recombinant luciferase protein wells. activation, % at 16.7 µM;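 active = activation above the mean of all tested compounds plus 3 SD, cut at about 9.5% in these data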;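 also: cells exposed to compounds for one day before reading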
HuH7 TTR inh: decreases TTR transcription in HuH7 cells in activator counter-screen. shares compounds with TTR transcr act. inhibition, % at 16.7 µM. HuH7 TTR promoter-Gaussia luciferase reporter, luminescence. 1,100 compounds, 4% hits;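 active = average inhibition above the solvent-only control wells' mean plus 3 SD, cut at about 15% in these data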;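 also: inhibitors lower well luminescence so higher value means more inhibition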
TTR act confirm: human TTR transcription activation, confirmation; shares compounds with TTR transcr act; SHSY5Y TTR promoter Gaussia luciferase, luminescence; 100% = purified Lucia enzyme wells, no cells; activation, % at 16.7 µM; 1,100 tested, under 10 active; AID 1117280;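 active = mean activation above a set limit taken from the earlier primary screen, cut at about 11% in these data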
Of the large screens only hits and unclear results are named; the others gave an inactive call (follow-up assays come after a bar, where shown). This is one part of a sample in which hits are shown more often than they occur.

Cc1ccc(/C=N/NC(=O)c2ccc(NC(=O)c3ccccc3Cl)cc2)o1	none
COc1ccc(CCNc2c3ccccc3nc3ccccc23)cc1OC	TTR transcr act 11.0 | HuH7 TTR inh inactive | TTR act confirm 13.9
Cc1cc(N2CCN(C)CC2)nc2ccc(NC(=S)NCCN3CCc4ccccc4C3)cc12	none
CCNc1ncnc2c1cnn2C1CCCO1 (stereo not given)	TTR transcr act 10 | HuH7 TTR inh inactive | TTR act confirm inactive
COc1ccc(NC(=O)c2cc(C)cc(C)c2)cc1[N+](=O)[O-]	TTR transcr act 18.6 | HuH7 TTR inh inactive | TTR act confirm inactive
OC(CN1CCN(c2ccccn2)CC1)Cn1c2ccc(Cl)cc2c2cc(Cl)ccc21 (stereo not given)	TTR transcr act 36 | HuH7 TTR inh inactive | TTR act confirm inactive
Cc1cc(C)c(NC(=O)CSc2cccc[n+]2[O-])c(C)c1	none
COC(=O)[C@]12C[C@H](CC(=O)NCc3cccc(C(F)(F)F)c3)C(=O)N(CCc3ccc(OC)c(OC)c3)C1=C[C@H](COCc1ccccc1)O[C@@H]2C	none
CC1CCN(c2c(NCC3CCC(C(=O)NCCc4ccccc4)CC3)c(=O)c2=O)CC1 (stereo not given)	none
CC(C)(N[C@@H](Cc1ccccc1)C(=O)NCC(c1ccccc1)c1ccccc1)C(=O)NC1CCCCC1	none
Cn1c(=O)c2c(nc(SCC(=O)c3ccc(F)cc3)n2C)n(C)c1=O	none
O=c1[nH]n(-c2ccc(Cl)cc2)c2ncccc12	TTR transcr act 14.0 | HuH7 TTR inh inactive | TTR act confirm inactive
O=C1[C@H](c2ccccc2)[C@@H](c2ccncc2)N1c1ccncc1	none
O=C1CCC[C@H]2C[C@H](NCc3cccc(I)c3)CC[C@]23CCCN13	none
CCCCOCCCNC(=O)C[C@H]1C[C@@]2(C(=O)OC)C(=C[C@H](COCc3ccccc3)O[C@@H]2C)N(CCc2ccc(OC)c(OC)c2)C1=O	none
CCOC(=O)CCCNC(=O)OC1CC2CC1[C@H]1CCCCN1[C@H]2C (stereo not given in full)	none
CCC1(C)Cc2sc3c(=O)[nH]c(=S)[nH]c3c2CO1 (stereo not given)	TTR transcr act 18 | HuH7 TTR inh inactive | TTR act confirm inactive
CCC[C@H]1[C@@H](OC(=O)N2CCCC2)CC[C@@]23CCCN2C(=O)CCC[C@@H]13	none
O=C(NCCOc1ccccc1)c1cccc(S(=O)(=O)N2CCN(Cc3ccccc3)CC2)c1	none
COc1cccc(Cn2ncc3c4sc(S(C)=O)cc4n(C)c3c2=O)c1 (stereo not given)	none
O=C1CCCN2N=C(SCC(=O)Nc3ccc([N+](=O)[O-])cc3)SC2=N1	TTR transcr act 32.1 | HuH7 TTR inh inactive | TTR act confirm inactive
Cc1cccc(NC(=O)CSc2nnc(C)n2Cc2ccccc2)c1	none
Cc1ccccc1CN1CCCCC(NC(=O)c2ccc(Br)cc2)C1=O (stereo not given)	none
C=CCN1C(=O)[C@H](CC(=O)NCCCCc2ccccc2)[C@@]2(C(=O)OCC)CCCC=C12	none
COC(=O)[C@]12C[C@H](CC(=O)N3CCN(C(=O)c4ccco4)CC3)C(=O)N(Cc3ccc(Cl)cc3Cl)C1=C[C@H](C(C)C)O[C@@H]2C1CC1	none
CC[C@H]1/C(=C/c2ccccc2)N2C(=O)C[C@H](c3ccccc3)N=C2N1C	none
O=C(NCc1ccccc1)c1cc2ccccc2oc1=O	none
Nc1[nH]c(C(=O)c2ccccc2)c(-c2ccc(Cl)cc2Cl)c1C(=O)NCCC1=CCCCC1	none
CCCCNCc1cc(OC)c(OCC(N)=O)cc1Br	none
CCc1ccn2cc(-c3cc(-c4ccccc4)no3)nc2c1	none
CN1CCC(N[C@@H](Cc2c[nH]c3ccccc23)C(=O)NCC(c2ccccc2)c2ccccc2)(C(=O)NC2CCCCC2)CC1	none
COc1ccc(F)cc1-c1cc(C(C)=O)c2n(c1=O)CCC2	none
COC(=O)C1=C(N)Oc2cc(C)n(Cc3cccnc3)c(=O)c2C1c1ccc(OC)c(OC)c1 (stereo not given)	TTR transcr act 18.0 | HuH7 TTR inh inactive | TTR act confirm inactive
O=C(NC1CCCCC1)O[C@H]1CC[C@@]23CCCN2C(=O)CCC[C@H]3C1	none
CN(C)[C@H]1CCN(c2cccc3c2S(=O)(=O)N(C2CC2)CCCO3)C1	none
O=C(Nc1ccccc1F)O[C@@H]1CC[C@@]23CCCN2C(=O)CCC[C@H]3C1	none
O=C(Cn1ccccc1=O)c1cccs1	TTR transcr act 17.3 | HuH7 TTR inh inactive | TTR act confirm inactive
CCOC(=O)N1CCN(C(=O)C[C@@H]2C[C@]3(C(=O)OCC)CCC4=C3N(CCC4)C2=O)CC1	none
CCOC(=O)c1cc(-c2ccccc2)n(CC(=O)NC(C)(C)C)c1C	none
O=C(Cc1nnc(NC(=O)Nc2ccc(F)cc2)s1)Nc1ccccc1	none
CS(=O)(=O)N1N=C(c2cccs2)CC1c1ccccc1 (stereo not given)	none
COC(=O)[C@]12CCCCC=C1N(Cc1ccc(OC)cc1)C(=O)[C@@H]2CC(=O)NCCCN1CCCC1=O	none
COc1ccc(CC(=O)NCc2ccccc2)cc1OC	none
O=C(O[C@H]1CC[C@@]23CCCN2C(=O)CCC[C@H]3C1)N1CCCC1	none

High-throughput results from PubChem.
